Experimental findings from PubChem BioAssay AID493168 (National Center for Advancing Translational Sciences (NCATS), 2011) are described below.

Records with an inconclusive call do not appear. The source made the active and inactive calls. Calls follow the shape of the dose curve; as a rule, active = well fitted inhibition curve with a large enough effect; inconclusive = small, poorly fitted or top-dose-only effect, or effect the other way; inactive = flat fitted curve, though single readings scatter.
Potency is read from the fitted curve at half-maximal effect.

Chain of Ubiquitin carboxyl-terminal hydrolase 2 (Homo sapiens) (O75604 whole entry, looked up): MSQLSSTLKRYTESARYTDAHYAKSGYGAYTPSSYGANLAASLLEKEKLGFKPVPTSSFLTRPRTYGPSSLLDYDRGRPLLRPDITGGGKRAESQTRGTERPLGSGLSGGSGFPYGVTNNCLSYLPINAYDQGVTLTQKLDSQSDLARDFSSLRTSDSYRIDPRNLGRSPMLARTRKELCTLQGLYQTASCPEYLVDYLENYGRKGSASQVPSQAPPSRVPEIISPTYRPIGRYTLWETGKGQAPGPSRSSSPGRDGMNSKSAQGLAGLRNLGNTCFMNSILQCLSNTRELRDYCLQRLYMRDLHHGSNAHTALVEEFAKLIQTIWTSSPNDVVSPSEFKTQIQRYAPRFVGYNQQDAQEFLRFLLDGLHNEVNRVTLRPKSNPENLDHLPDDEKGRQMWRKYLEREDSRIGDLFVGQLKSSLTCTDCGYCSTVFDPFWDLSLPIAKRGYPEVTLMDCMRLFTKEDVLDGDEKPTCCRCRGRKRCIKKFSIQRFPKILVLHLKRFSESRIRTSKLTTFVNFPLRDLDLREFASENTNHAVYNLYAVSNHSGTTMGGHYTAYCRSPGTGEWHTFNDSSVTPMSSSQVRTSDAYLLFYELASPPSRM

The target in this assay is Ubiquitin carboxyl-terminal hydrolase 2 (Homo sapiens) (UniProt O75604). The assay is described as follows: Confirmation Assay for Inhibitors of Ubiquitin-specific Protease USP2a Using CHOP2 as the Reporter. Also: nearly all actives have a fitted effect of over 55% in size.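 As to activity change, negative = inhibition: plate controls were DMSO wells for no effect and full inhibition by NEM control for full effect.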 Conditions: USP2 core, Ub-CHOP2 coupled reporter fluorescence; series mostly up to 38.3 µM; activity change, negative = inhibition: at the top concentration. The gist of the method:
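Ub-CHOP2 cleavage coupled to reporter activation was read by fluorescence after 60 min at RT, with 25 nM final Ub-CHOP2 and substrate. Enzyme (10 nM final USP2 core) first sat 30 min with compound; data were normalized to NEM and fitted to concentration-response curves.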
As for `Cc1cc2c(c(=O)n1CC1CCCO1)C(c1ccco1)C(C#N)=C(N)O2` (centres undefined), the “activity change, negative = inhibition” value is 6.21% (inactive). Take `CCn1c(COc2ccc(C)cc2)nnc1SCC(=O)Nc1ccc2c(c1)OCCO2`: the “activity change, negative = inhibition” value is -3.89% (inactive). With `C=CCSC1=N/C(=C\C=C\c2ccco2)C(=O)S1`, the “activity change, negative = inhibition” value was -9.76% (inactive).

`CC[C@]12c3[nH]c4cc(-c5ccco5)ccc4c3CCN1C(=O)[C@@H](CC(=O)NC/C=C(\C)CCC=C(C)C)C[C@@H]2C(=O)N1CCN(C(=O)C2CC2)CC1`: the “activity change, negative = inhibition” value was -2.16% (inactive). The same measure, in the same setting: with `Cc1nn(CC(=O)Nc2cccc(S(N)(=O)=O)c2)c(C)c1[N+](=O)[O-]` the figure was 1.06% (inactive); with `COc1ccc(/C=C\C(=O)O[C@@H]2C(O)C(O[C@@H]3OC(C)[C@H](O[C@@H]4OCC(O[C@H]5O[C@H](CO)[C@@H](O)C(O)C5O)C(O)C4O)C(O)C3O)[C@H](OC(=O)[C@]34CCC(C)(C)C[C@@H]3C3=CCC5[C@@]6(C)CC(O)C(O[C@@H]7OC(CO)C(O)[C@H](O)[C@H]7O)[C@@](C)(C(=O)O)C6CC[C@@]5(C)[C@]3(CO)CC4)O[C@H]2C)cc1` (some centres undefined), 2.28% (inactive); with `CCOC(=O)N1CCN(C(=O)c2cc3c(ccc4ccccc43)oc2=O)CC1`, 0.893% (inactive). On the same count and under the same terms, with `COc1ccccc1NC(=O)CSc1nc(O)cc(=O)n1-c1ccccc1OC` the figure was -2.53% (inactive). As to `CCC(C(=O)NCc1ccccc1OC)n1nc(C)n2c(cc3occc32)c1=O` (centres undefined), the “activity change, negative = inhibition” value was -0.347% (inactive). The same measure, in the same setting: with `CCN(CC)CCNc1nc(-c2ccccc2)c2c(c1C#N)CC(C)(C)OC2` the figure was -2.42% (inactive). With `CCOC(=O)C1CCCN(CC(=O)Nc2c(C(=O)OC)[nH]c3ccc(C)cc23)C1` (centres undefined), the “activity change, negative = inhibition” value was -1.36% (inactive). As to `Cc1ccc(C2=NC(=O)/C(=C/c3cc(O)c(O)c(Br)c3)S2)cc1`, the Potency was 7.36 µM (active). With `Clc1ccccc1-c1nnc2sc(-c3cccs3)nn12`, the “activity change, negative = inhibition” value is -1.13% (inactive). Same read-out and setting: with `CCN1C(=O)C(NC(C)=O)c2cc(OC)ccc21` (centres undefined) the figure was 1.61% (inactive); with `O=C(C1CCCN(S(=O)(=O)c2cccc3cccnc23)C1)N1CCN(c2ccccc2F)CC1` (centres undefined), -4.76% (inactive).

For the molecule `CC(C)c1ccc(CCNC(=O)c2ccc([N+](=O)[O-])cc2)cc1`, the “activity change, negative = inhibition” value is -1.71% (inactive). Take `Cc1cc(SCC(=O)NC2CCCCC2)nc2ccccc12`: the “activity change, negative = inhibition” value was -4.63% (inactive). Same read-out and setting: as for `CCOc1ccc2nc(NC(=O)Nc3ccccc3)sc2c1`, the figure is -2.42% (inactive); as for `COc1ccc2[nH]c(=O)c(CN(C)C(=O)C3CCCCC3)cc2c1`, -0.262% (inactive).

As for `Cc1ccc(SCC(=O)Nc2ccc(C(=O)Nc3ccc(O)cc3)cc2)cc1`, the “activity change, negative = inhibition” value was -2.22% (inactive). On to `COc1ccc(-c2nc(C#N)c(NCC3CCCO3)o2)cc1OC` (centres undefined), for which the “activity change, negative = inhibition” value was -2.32% (inactive). Same read-out and setting: as for `CCn1cc(C(=O)N2CCOCC2)c(=O)c2cc(S(=O)(=O)N(C)C)ccc21`, the figure is 2.43% (inactive); as for `CCc1cc2c(=O)c(-n3cnc4ccccc43)coc2cc1O`, -1.46% (inactive). As to `CCCCC(CC)CN=C(N)NC(N)=NCCCCCCN=C(N)NC(N)=NCC(CC)CCCC` (centres undefined), the Potency is 4.65 µM (active). Consider `O=C(Nc1nnc(-c2ccco2)s1)C1CCCCC1`, for which the “activity change, negative = inhibition” value was 0.407% (inactive).

On to `CC(C)(C)C1CCc2nc(NC(=O)Cc3cn4ccsc4n3)sc2C1` (centres undefined), for which the “activity change, negative = inhibition” value is -5.16% (inactive). On to `CC(C)CC(=O)NC(=S)Nc1nc(-c2ccc(Cl)cc2)cs1`, for which the “activity change, negative = inhibition” value is 2.55% (inactive).

On to `COC(=O)N/N=C\c1cc(Br)ccc1OCc1ccccc1`, for which the “activity change, negative = inhibition” value was -1.87% (inactive). As for `CNc1nc(OCCNC(=O)Nc2ccccc2)nc(N2CCOCC2)n1`, the “activity change, negative = inhibition” value is -0.528% (inactive). Still for that read-out and setting: as for `Cc1c(NC(=O)C2CCCN(S(=O)(=O)c3cnc[nH]3)C2)c(=O)n(-c2ccccc2)n1C` (centres undefined), the figure is 4.21% (inactive); as for `COc1cc(C)c(S(=O)(=O)NCc2ccc3c(c2)OCO3)cc1C`, 5.8% (inactive).

In the case of `Cc1ccc(/C(O)=C/C(=O)C(=O)NNC(=O)C(O)(c2ccccc2)c2ccccc2)cc1`, the Potency is 14.7 µM (active). Turning to `COc1cc(/C=N/NC(=O)c2cc(-c3ccccc3)nc3ccccc23)ccc1O`, the “activity change, negative = inhibition” value is 0.701% (inactive). In the case of `COC(=O)C1CCN(C(=O)c2cc(-c3ccco3)nc3ccccc23)CC1`, the Potency was 13.1 µM (active). Regarding `O=C(COC(=O)/C=C/c1ccc(Cl)cc1)NC1CC1`, the “activity change, negative = inhibition” value was 0.196% (inactive). The same measure, in the same setting: as for `CCOC(=O)Cn1c(=O)oc2cc(S(=O)(=O)Nc3cc(Cl)ccc3OC)ccc21`, the figure is 3.99% (inactive). Regarding `O=C(O)c1cc(N2N=C(C(F)(F)F)/C(=C/C=C/c3ccco3)C2=O)ccc1Cl`, the Potency is 5.85 µM (active).

Regarding `c1ccc(Nc2c3c(nc4ncnn24)CCC3)cc1`, the “activity change, negative = inhibition” value is 1.21% (inactive). Consider `CC(=O)c1c(N2CCCC2)[nH]c(-c2ccccc2)nc1=S`, for which the “activity change, negative = inhibition” value was 3.15% (inactive).
